Hits are enriched below; roughly 3.4% of the tested compounds scored in any of these assays.
TEAD-YAP block: TEAD-YAP interaction inhibition; HEK-TIYL cells, TEAD-Gal4/YAP UAS-luciferase luminescence; hit rate 1.4% among 640,000; inhibition, % at 9.12 µM; in the data active means inhibition above about 32%
GPR151 ag: human GPR151 activation. Q8TDV0. PathHunter beta-arrestin GPR151 cells, luminescence. activation, % at 11.2 µM. hit rate 1% among 650,000; in the data active means activation above about 4.9%
MITF primary: inhibitors of human MITF; O75030; AID 1259374; hit rate 0.91% among 650,000; AlphaScreen MITF homodimerization, bead proximity signal; inhibition, % at 2.6 µM; in the data active means inhibition above about 50%
FBW7 act: human FBW7 E3 ligase activation, primary screen | Q969H0 | AlphaScreen FBW7–phospho-cyclin E peptide binding, activator screen | normalized activity (activation), % at 26.1 µM | hit rate 0.13% among 650,000 | AID 1259310; in the data active means normalized activity above about 1.9%;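 further: purified mutant Fbw7 with reduced substrate affinity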
GPR151 confirm: confirmation of human GPR151 activators; shares compounds with GPR151 ag; GPR151 PathHunter beta-arrestin cells, luminescence, 90 min; % of EA-reagent control over plate median; activation, % at 11.2 µM; 6,700 tested, under 10 active; AID 1508609;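 active means mean percent activation across replicates above the confirmation screen cutoff of 4.91%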
GPR119 ag: counter-screen for GPR151 activators: effect on human GPR119; shares compounds with GPR151 ag; GPR119 PathHunter beta-arrestin cells, luminescence, 90 min; 0 = compound-well median, 100 = enzyme-acceptor control; activation, % at 11.2 µM; hit rate 0.3% among 6,700;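 active means mean percent activation in the counterscreen above 29.09%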;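 further: counterscreen on off-target GPR119 to flag nonselective hits from the GPR151 activator screen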
Target sequence (Q8TDV5 whole entry, looked up): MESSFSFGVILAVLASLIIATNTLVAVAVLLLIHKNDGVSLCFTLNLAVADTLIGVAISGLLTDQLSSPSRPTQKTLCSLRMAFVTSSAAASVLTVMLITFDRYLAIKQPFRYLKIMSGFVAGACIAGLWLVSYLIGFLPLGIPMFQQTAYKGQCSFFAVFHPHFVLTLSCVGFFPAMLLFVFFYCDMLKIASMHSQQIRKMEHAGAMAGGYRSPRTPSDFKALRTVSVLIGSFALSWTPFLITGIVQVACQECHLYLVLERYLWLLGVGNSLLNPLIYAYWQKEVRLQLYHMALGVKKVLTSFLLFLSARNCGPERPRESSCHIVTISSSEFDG
Of the large screens only hits and unclear results are named; the others gave an inactive call (follow-up assays come after a bar, where shown); ! = not confirmed by another sample.

CSc1ccccc1C(=O)Nc1nc2cc(C)cc(C)c2s1	none
COCCN(Cc1cccc(Cl)c1)C(=O)c1nc2ccc(-c3cn[nH]c3)cc2s1	GPR151 ag 6.2 | GPR151 confirm inactive | GPR119 ag inactive
CCN(C(=S)NCCOC)c1cccc2ccccc12	GPR151 ag 14 | GPR151 confirm inactive | GPR119 ag inactive
COc1ccc(-c2nc3c(c4c2C[C@H](c2ccccc2)OC4)CN(C(=O)NCc2ccco2)CC3)c(C)c1	GPR151 ag 5.9 (no result: TEAD-YAP block) | GPR151 confirm inactive | GPR119 ag inactive
Oc1ccc(Nc2ncnc3ccc(I)cc23)cc1	GPR151 ag 8.2 | GPR151 confirm inactive | GPR119 ag inactive
NC(=O)/C(=C\c1ccco1)NC(=O)c1ccccc1Br	GPR151 ag 6.6 | GPR151 confirm inactive | GPR119 ag inactive
COc1ccc(NC2=CC(=O)CCC2)c(OC)c1	GPR151 ag 7.8! | GPR151 confirm inactive | GPR119 ag inactive
CC(C)(C)C(=O)N1CCN(S(=O)(=O)c2ccccc2)CC1	none
N#Cc1ccsc1NC(=O)c1ccccc1	none
CNC(=O)/C(=C\c1ccccc1)NC(=O)c1ccccc1	none
CCOC(=O)C1(CC2CCCCO2)CCN(CCCSC)CC1 (stereo unspecified)	GPR151 ag 6.6 | GPR151 confirm inactive | GPR119 ag inactive
Cc1cc2nc3s/c(=C/c4cc5c(cc4[N+](=O)[O-])OCO5)c(=O)n3c2cc1C	none
COc1ccc(-n2c(=O)cc(N3CCN(C)CC3)[nH]c2=O)cc1	none
COc1ccc(OC)c(NC(=O)COc2ccccc2C(C)(C)C)c1	none
COC(=O)c1ccccc1NC(=O)COc1ccc(C=O)cc1	GPR151 ag 8.0 | GPR151 confirm inactive | GPR119 ag inactive
Cc1cnc(NCc2ccc3c(c2)OCO3)nc1NCCCN1CCCC1=O	GPR151 ag 5.6 | GPR151 confirm inactive | GPR119 ag inactive
O=C(O)Cc1nn(Cc2ccc(Br)cc2F)c(=O)c2ccccc12	none (no result: TEAD-YAP block)
CCc1ccc(OCC(=O)N/N=C/c2ccc(O)cc2)cc1	GPR151 ag 5.2 | GPR151 confirm inactive | GPR119 ag inactive
CCOc1ccc(NC(=O)CNC(=O)C2CCCCC2)cc1	none
CCOc1ccccc1NC(=O)c1ccc(C)cc1	none
COc1ccccc1NS(=O)(=O)c1ccc(CN2C(=O)c3cccnc3C2=O)cc1	GPR151 ag 7.3 | GPR151 confirm inactive | GPR119 ag inactive
COC(=O)C1=C(C)NC2=C(C(=O)c3ccccc32)C1c1ccc(O)c(Br)c1 (stereo unspecified)	none
Cn1cccc1-c1nc2ccc(N)cc2[nH]1	GPR151 ag 6.3 | GPR151 confirm inactive | GPR119 ag inactive
O=C(COc1ccc(Cl)cc1)NCC(c1ccco1)N1CCOCC1 (stereo unspecified)	GPR151 ag 6.2 | GPR151 confirm inactive | GPR119 ag inactive
COc1ccc(C(=O)c2sc3nc(C)cc(-c4cccs4)c3c2N)cc1OC	GPR151 ag 6.9 | GPR151 confirm inactive | GPR119 ag inactive
O=C(NC1CCCCC1)c1ccc2c(c1)OCO2	none
Cc1nc(CN2CCN(C(=O)NC3(c4ccccc4)CC3)CC2)cs1	none
COC(=O)c1cc(C)sc1NC(=S)N1CCCCCC1	GPR151 ag 8.7 | GPR151 confirm inactive | GPR119 ag inactive
CCOC(=O)C1C(=O)NC(SCC(=O)Nc2ccc(Br)cc2)=C(C#N)C1c1ccccc1OCC (stereo unspecified)	GPR151 ag 8.5 | GPR151 confirm inactive | GPR119 ag inactive
COc1ccc(C)cc1N(CC(N)=O)S(C)(=O)=O	GPR151 ag 7.7 | GPR151 confirm inactive | GPR119 ag inactive
C=CCN1C(=O)N(c2cccc(F)c2)C(=O)C1CC(=O)Nc1ccc(OCCC)cc1 (stereo unspecified)	none
Cc1nnc(SCC(=O)Nc2ccc(C)c([N+](=O)[O-])c2)s1	GPR151 ag 7.3 | GPR151 confirm inactive | GPR119 ag inactive
COc1ccc(/C=C2/SC(N3CCN(C)CC3)=NC2=O)c(OC)c1	none
CC(C)(Cc1ccc(O)cc1)NC(=O)SCc1ccccc1	none
O=C(CN1CCCC1)Nc1ccc(N2CCCCC2)cc1	none
Cc1ccnc(NC(=O)CCCn2cnc(-c3ccccc3)cc2=O)c1	none
CCCCn1c(O)c(Nc2ccc3c(c2)=NC(=O)N=3)c2ccccc21	GPR151 ag 6.8 | GPR151 confirm inactive | GPR119 ag inactive
CC(=O)c1cccc(NC(=O)CSc2nnc(-c3cc4ccccc4cc3O)n2C)c1	GPR151 ag 5.0 | GPR151 confirm inactive | GPR119 ag inactive
COc1ccc(-n2nc(C(=O)NCC(=O)NC3CCCCCC3)c3ccccc3c2=O)cc1	none
COc1cc(OC)c(OC)cc1CN1CCN(c2ccc(F)cc2)CC1	none
Nc1cccc(-c2nc3ccc(Cc4ccc5nc(-c6cccc(N)c6)[nH]c5c4)cc3[nH]2)c1	GPR151 ag 7.0 | GPR151 confirm inactive | GPR119 ag inactive
CC(=O)C1=C(C)NC(SCC(N)=O)=C(C#N)C1c1cccc([N+](=O)[O-])c1 (stereo unspecified)	GPR151 ag 9.3 | GPR151 confirm inactive | GPR119 ag inactive
CCC(=O)/C=C1/Sc2ccc(OC)cc2N1CC	none
c1ccc2c(c1)ccc1nnc(-c3c[nH]c4ccccc34)n12	none
CC(C)C1=NOC(C(=O)N2CCC(CO)(Cc3cccc(C(F)(F)F)c3)CC2)C1 (stereo unspecified)	GPR151 ag 5.2 | GPR151 confirm inactive | GPR119 ag inactive
Cc1c(-c2cnn(C)c2)ccc2cnc(Nc3ccc(-n4cnc(N5CCOCC5)n4)cc3)nc12	none
COc1cccc(/C=N/Nc2ccc([N+](=O)[O-])cc2)c1O	none
Cc1cc(NC2CC2)nc(NCc2cccnc2)n1	none
O=[N+]([O-])c1cccc(C2=CC(c3cc(Br)ccc3F)n3ncnc3N2)c1 (stereo unspecified)	none
COC(=O)C1=C(C)N(c2ccc(C(C)C)cc2)C(=O)/C1=C\c1cc(Br)ccc1OC	GPR151 ag 11 | GPR151 confirm inactive | GPR119 ag inactive
O=C(Nc1nnc(C23CC4CC(CC(C4)C2)C3)s1)c1ccccc1Cl	none
COc1cc(NS(=O)(=O)c2cc(C(=O)O)ccc2OC)cc(OC)c1	GPR151 ag 9.2 | GPR151 confirm inactive | GPR119 ag inactive

Screening data deposited in PubChem BioAssay by The Scripps Research Institute Molecular Screening Center.
